Source: PubChem BioAssay (Tox21)
Results filed as inconclusive are left out. Entries that show only a call come without a potency. Calls of active or inactive are those of the source. The call rests on the fitted dose curve; in most records, active means well fitted curve in the direction sought with a large enough effect in the repeat runs; inconclusive means weak or mixed curves; inactive means no such curve, though single readings can be large; an effect the other way counts as inactive or inconclusive.

Legend:
[1] = Caspase-3/7 induction in HepG2 cells by small molecules, qHTS assay (AID 1346978); settings: HepG2 caspase-3/7 activation, Caspase-Glo luminescence, 17 h; series mostly up to 92.4 µM; further: nearly all actives have a fitted effect of over 15% in size
How it was run: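 Wild-type HepG2 cells, 2,000/well, settled 5 hr at 37 C and 5% CO2, then compound-treated for 17 hr; caspase-3/7 activity read by luminescent Caspase-Glo 3/7 after 30 min at room temperature.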

[2] = Caspase-3/7 induction in CHO-K1 cells by small molecules, qHTS assay (AID 1346980); settings: CHO-K1 caspase-3/7 induction, Caspase-Glo luminescence, 17 h; series mostly up to 92.4 µM; further: nearly all actives have a fitted effect of over 15% in size
How it was run: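 Wild-type CHO-K1 cells exposed to compounds for 17hr at 37 C, 5% CO2. Caspase-3/7 activity then measured by Caspase-Glo 3/7 luminescence after 30min at room temperature.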

[3] = Caspase-3/7 induction in HepG2 cells by small molecules, qHTS cell viability counter screen (AID 1346981); settings: CellTiter-Fluor fluorescence, 17 h; series mostly up to 92.4 µM; further: nearly all actives have a fitted effect of over 30% in size
How it was run: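 Wild-type HepG2 cells, 2,000/well, settled 5 hr at 37 C, 5% CO2 before compound addition. Viability read by CellTiter-Fluor fluorescence, reagent added after 16 hr compound exposure, then 1 hr at 37C, in the same wells as the caspase read.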

[4] = molecular target: Cytochrome P450 2D6 (Homo sapiens) (UniProt P10635); assay: Cytochrome P450 Family 2 Subfamily D Member 6 (CYP2D6) small molecule antagonists: luciferase reporter qHTS assay (AID 1671196); settings: P450-Glo CYP2D6 enzyme assay, luciferin luminescence, 1 h; series mostly up to 115 µM; further: nearly all actives have a fitted effect of over 50% in size; further: potency means the concentration at half of the fitted maximal effect
Cytochrome P450 2D6 (Homo sapiens), sequence (P10635 whole entry, looked up): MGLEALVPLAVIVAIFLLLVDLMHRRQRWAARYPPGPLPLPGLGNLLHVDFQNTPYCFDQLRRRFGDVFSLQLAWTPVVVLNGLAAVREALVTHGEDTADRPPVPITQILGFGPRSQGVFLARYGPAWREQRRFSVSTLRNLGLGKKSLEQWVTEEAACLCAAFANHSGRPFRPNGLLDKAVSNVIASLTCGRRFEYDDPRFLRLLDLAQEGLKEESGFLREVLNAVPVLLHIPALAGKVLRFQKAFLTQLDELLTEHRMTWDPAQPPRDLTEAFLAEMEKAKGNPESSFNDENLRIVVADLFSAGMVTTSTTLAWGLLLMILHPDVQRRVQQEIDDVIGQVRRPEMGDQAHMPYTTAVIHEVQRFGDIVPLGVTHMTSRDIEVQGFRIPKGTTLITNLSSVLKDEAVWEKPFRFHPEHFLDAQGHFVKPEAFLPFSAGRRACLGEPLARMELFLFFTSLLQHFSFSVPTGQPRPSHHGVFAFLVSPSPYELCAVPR
How it was run: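 Cell-free P450-Glo system: CYP2D6 with proluciferin substrate was pre-incubated with compound for 10 min, then reacted with NADPH regeneration for 1 h at room temperature. Luciferin product was detected after 20 min, and data were reported as relative luminescence units.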

[5] = Caspase-3/7 induction in CHO-K1 cells by small molecules, qHTS cell viability counter screen (AID 1346979); settings: CellTiter-Fluor fluorescence, 17 h; series mostly up to 92.4 µM; further: nearly all actives have a fitted effect of over 35% in size; further: potency means the concentration at half of the fitted maximal effect
How it was run: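 Cells (CHO-K1, wild type) are plated at 1,500 per well and incubated 5hr. Test compounds in DMSO are then pinned in, followed by 16hr at 37C and 5% CO2. Viability is read by CellTiter-Fluor fluorescence after 1hr.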

[6] = molecular target: Nuclear receptor subfamily 1 group I member 2 (Homo sapiens) (UniProt O75469); assay: Human pregnane X receptor (PXR) small molecule agonists, qHTS assay (AID 1346982); settings: PXR-Luc HepG2, CYP3A4 luciferase reporter, 24 h; series mostly up to 92.4 µM; further: potency means the concentration at half of the fitted maximal effect; nearly all actives have a fitted effect of over 35% in size
Nuclear receptor subfamily 1 group I member 2 (Homo sapiens), sequence (O75469 whole entry, looked up): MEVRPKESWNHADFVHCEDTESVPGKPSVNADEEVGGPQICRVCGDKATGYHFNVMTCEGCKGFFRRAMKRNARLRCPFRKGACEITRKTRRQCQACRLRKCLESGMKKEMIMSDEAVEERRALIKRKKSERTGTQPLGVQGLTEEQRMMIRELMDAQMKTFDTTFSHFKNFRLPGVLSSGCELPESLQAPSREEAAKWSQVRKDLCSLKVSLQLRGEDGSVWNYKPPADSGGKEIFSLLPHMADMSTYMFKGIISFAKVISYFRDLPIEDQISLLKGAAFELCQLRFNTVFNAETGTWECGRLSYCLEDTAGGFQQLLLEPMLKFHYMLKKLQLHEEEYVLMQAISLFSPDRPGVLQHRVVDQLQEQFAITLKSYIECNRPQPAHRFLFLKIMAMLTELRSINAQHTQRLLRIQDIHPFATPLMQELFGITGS
How it was run: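 PXR-Luc HepG2 reporter cells (CYP3A4-driven luciferase) in 5% charcoal-stripped FBS medium, plated 5 h before compound addition, then treated 24 h at 37C. Luciferase read by ONE-Glo luminescence after 30 min at room temperature.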

[7] = molecular target: Nuclear receptor subfamily 1 group I member 2 (Rattus norvegicus) (UniProt Q9R1A7); assay: Rat pregnane X receptor (rPXR) activation by small molecules, qHTS assay (AID 1346983); settings: rPXR luciferase reporter cells, One-Glo luminescence, 24 h; max activation: hits give high values; further: nearly all actives have a fitted effect of over 20% in size
Nuclear receptor subfamily 1 group I member 2 (Rattus norvegicus), sequence (Q9R1A7 whole entry, looked up): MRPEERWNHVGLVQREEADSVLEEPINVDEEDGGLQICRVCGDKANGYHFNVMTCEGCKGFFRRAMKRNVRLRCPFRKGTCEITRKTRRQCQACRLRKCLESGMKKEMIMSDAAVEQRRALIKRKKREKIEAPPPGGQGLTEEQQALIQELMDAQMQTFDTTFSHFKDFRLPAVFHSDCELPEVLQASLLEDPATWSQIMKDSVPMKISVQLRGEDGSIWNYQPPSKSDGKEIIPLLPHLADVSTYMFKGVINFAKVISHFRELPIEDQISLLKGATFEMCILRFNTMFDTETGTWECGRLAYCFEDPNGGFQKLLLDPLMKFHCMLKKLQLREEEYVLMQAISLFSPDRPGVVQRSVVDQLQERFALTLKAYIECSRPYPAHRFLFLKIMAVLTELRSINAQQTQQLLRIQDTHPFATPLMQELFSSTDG
How it was run: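 Cell-based rPXR activation assay: rPXR cells, 2,000 per well, rested 5hr at 37 C, then exposed to compounds in DMSO for 24 hr at 37 C. Luciferase activity read by One-Glo luminescence after 30 min at room temperature.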

[8] = molecular target: Nuclear receptor subfamily 1 group I member 2 (Homo sapiens) (UniProt O75469); assay: CYP3A4 induction through human pregnane X receptor (PXR) by small molecules, qHTS assay (AID 1346984); settings: DPX-2 HepG2 PXR, CYP3A4-luciferin luminescence, 24 h; series mostly up to 46.1 µM; further: nearly all actives have a fitted effect of over 40% in size
How it was run: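 DPX-2 HepG2 cells carrying a PXR response element and CYP3A4-promoter luciferase construct, treated with compounds 24 hr at 37C. Then P450-Glo CYP3A4 Luciferin-IPA substrate (3uM final) for 3 hr at 37C, One-Glo added, luminescence read.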

SMILES	Potency [1]	Potency [2]	Potency [3]	Potency [4]	Potency [5]	Potency [6]	max activation [7]	Potency [8]
Clc1ccc(Cn2c(CN3CCCC3)nc3ccccc32)cc1	inactive	inactive	inactive	1.74 µM (active)				
NC(=O)C(c1ccccc1)(c1ccccc1)[C@@H]1CCN(CCc2ccc3c(c2)CCO3)C1	inactive	inactive	inactive	0.389 µM (active)	inactive			
O=C(Nc1ccccc1)c1ccccc1O	inactive	inactive		35.6 µM (active)		6.86 µM (active)		
O=C(Nc1ccc(S(=O)(=O)N2CCOCC2)cc1)c1cc(Cl)ccc1NS(=O)(=O)c1ccc(Cl)s1	inactive	inactive	inactive	inactive		9.44 µM (active)		
CCN(CC)CCOC(=O)C(Cc1cccc2ccccc12)CC1CCCO1 (stereo unspecified)	inactive	inactive	inactive	2.75 µM (active)	inactive		10.4% (inactive)	
C#Cc1cccc(Nc2ncnc3cc(OCCOC)c(OCCOC)cc23)c1	inactive	inactive		inactive	6.68 µM (active)	7.5 µM (active)	-7.82% (inactive)	inactive
